Compounds with a hit are over-represented: about 11% of the library has one in this group of screens.
HPGD inh: qHTS Assay for Inhibitors of HPGD (15-Hydroxyprostaglandin Dehydrogenase). purified HPGD, NADH fluorescence kinetic, PGE2 substrate. Potency, µM, without a hit: at the top dose activity change, negative = inhibition, hits mostly inhibitors. 150,000 compounds, 4.3% hits. AID 894, 2007; note: potency is the fitted concentration of half-maximal effect
Target sequence (P15428 whole entry, looked up): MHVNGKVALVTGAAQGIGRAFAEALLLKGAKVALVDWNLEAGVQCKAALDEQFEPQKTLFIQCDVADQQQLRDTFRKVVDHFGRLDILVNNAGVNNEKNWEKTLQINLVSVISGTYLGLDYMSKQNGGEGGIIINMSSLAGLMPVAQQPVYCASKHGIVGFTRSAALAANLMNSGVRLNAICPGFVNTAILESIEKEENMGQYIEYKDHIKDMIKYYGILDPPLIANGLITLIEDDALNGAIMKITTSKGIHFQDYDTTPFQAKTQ
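20 nM HPGD preincubated 15 min at room temperature with compound in 50 mM Tris-HCl pH 8, 0.01% Tween 20. Started with 1 mM NAD+ and 30 uM prostaglandin E2; NADH fluorescence (360/450 nm) read 5 times over 30-s intervals, last minus first.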
ALDH1A1 block: qHTS Assay for Inhibitors of Aldehyde Dehydrogenase 1 (ALDH1A1); Potency, µM (highest dose often 75.3 µM), for the others: at the highest dose activity, negative = inhibition, hits mostly inhibitors; Purified ALDH1A1, NADH fluorescence, propionaldehyde substrate; 220,000 compounds, 7.3% hits; Aldehyde dehydrogenase 1A1 (Homo sapiens), P00352; AID 1030, 2008;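 note: potency is the fitted concentration of half-maximal effect; plate controls were no enzyme wells and a reference inhibitor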
IMPase cell inh: qHTS Assay for Identifying the Cell-Membrane Permeable IMPase Inhibitors. Inositol monophosphatase 1 (Rattus norvegicus), P97697. CHO-M1 cells, IP1 accumulation, HTRF TR-FRET ratio. inhibition (IP1 accumulation), % at 46.1 µM. 120,000 tested, under 10 active. AID 901, 2007; active = well fitted curve in the direction sought with a large enough effect in the signal ratio, not every such curve was filed as active; inconclusive = small, poorly fitted or top-dose-only effect, or a change in a side signal; inactive = no such curve, though single readings can be large or run the other way; the % refers to the signal ratio;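 note: cells stimulated with carbachol in lithium chloride buffer; plate controls were DMSO basal wells for no effect and reference inhibitor wells for full effect; higher means more IMPase inhibition seen as more IP1 and lower FRET ratio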
Target sequence (P97697 whole entry, looked up): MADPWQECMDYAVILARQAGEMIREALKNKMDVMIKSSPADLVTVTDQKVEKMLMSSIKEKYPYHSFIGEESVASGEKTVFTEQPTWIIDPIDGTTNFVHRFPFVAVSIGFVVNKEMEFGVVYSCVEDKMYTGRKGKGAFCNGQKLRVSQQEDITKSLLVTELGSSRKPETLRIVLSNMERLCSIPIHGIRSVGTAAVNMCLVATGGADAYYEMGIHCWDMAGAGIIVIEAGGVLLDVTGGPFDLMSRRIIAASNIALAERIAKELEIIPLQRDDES
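The IP-One HTRF competitive assay in carbachol-stimulated CHO-M1 cells quantifies cellular IP1. Compounds spanned up to 46 uM final, and activity is expressed as AC50 from concentration-response fits of the ratio and donor data.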
IMPase Li cell: qHTS Assay for Identifying the Cell-Membrane Permeable IMPase Inhibitors: Potentiation with Lithium. CHO-M1 cells, IP1 TR-FRET (IP-One), carbachol + lithium. Potency, µM (series often up to 59.4 µM), inactives show top-dose activity, negative = IMPase inhibition, hits mostly inhibitors. 210,000 compounds, 0.35% hits; active = well fitted inhibition curve with a large enough effect; inconclusive = small, poorly fitted or top-dose-only effect; inactive = no such curve, though single readings can be large or run the other way;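 note: IP1 builds up when IMPase is blocked and the TR-FRET signal falls; potency is the fitted concentration of half-maximal effect; plate controls were basal vehicle for no effect and high inhibitor control for full effect; nearly all actives have a fitted effect of over 50% in size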
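Lithium-sensitised IP1 accumulation assay; M1-expressing CHO cells treated 30 min at 37C with compound. Competitive antibody detection by time-resolved FRET followed a 10 min room-temperature lysis step.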
PNC assembly inh: High Content Assay for Compounds that inhibit the Assembly of the Perinucleolar Compartment; activity change (PNC), negative = inhibition, % at 10 µM; 140,000 compounds, 3.1% hits; PC3M PTB-GFP, PNC prevalence imaging, 16 h; stronger effect = lower value;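 active = readout at or below -70, meaning at least 70% loss of cells showing the perinucleolar compartment, a nuclear body marking cancer cells; inconclusive = readout between -30 and a set limit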;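 note: plate controls were DMSO wells for no effect and camptothecin positive control wells for full effect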
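PC3M cells stably expressing PTB-GFP, 750–1000 cells/well, treated 16 h at 37 °C with compound (23 nl of library stock), in duplicate. After paraformaldehyde fixation and Hoechst stain, imaged at 20x; PNC prevalence scored by image analysis.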
Starred values were filed as active, the others as inactive; ? = inconclusive; . = no result shown; [ ] = remark or other dose. Unless noted, calls come from the whole dose curve; as a rule, active = well fitted inhibition curve with a large enough effect (not every such curve was filed as active); inconclusive = small, poorly fitted or top-dose-only effect, or another doubt; inactive = no such curve, though single readings can be large or run the other way. Unless noted, % is set by controls: 0 for no effect and ±100 for the full control effect.

SMILES	HPGD inh	ALDH1A1 block	IMPase cell inh	IMPase Li cell	PNC assembly inh
CSc1ccccc1N=CC1=C(O)CC(C)(C)CC1=O	-30%	2µM*	-1	4%	-100*
O=C(Cc1ccc(F)cc1)N/N=C/c1ccc(-c2ccc(Cl)c(C(=O)O)c2)o1	.	?	.	0%	.
CCn1c(Cc2cccn2C)nnc1SCC(=O)c1ccc(C)cc1	?	10µM*	2	18%[38.3 µM]	2
COc1c(Br)cc2c(C)c(C(=O)O)oc2c1Br	14µM*	?	.	-12%	25
O=C(NC(=S)Nc1nc(-c2ccccc2)cs1)c1ccco1	.	14µM*	.	7%	.
CCn1nnnc1SCC(=O)Nc1nnc(C(C)C)s1	3%	?	13	11%[38.3 µM]	?
Cc1nn(Cc2ccc(C(=O)n3cccn3)o2)c(C)c1Br	-4%	0%	-6	10%	-11
C[C@@]12CCC(=O)C=C1CC[C@@H]1[C@@H]2[C@H](O)C[C@]2(C)[C@@H]1CC[C@]2(O)C(=O)CO	-1%	-2%[20.9 µM]	.	.	.
O=C1N(CN2CCN(Cc3ccccc3)CC2)c2ccccc2C12OCCCO2	.	-12%	.	6%	.
CCn1c(COc2ccccc2)nnc1SCC(=O)C(C)(C)C	-7%	?	1	-1%[38.3 µM]	-97*
O=C(/C(=C/O)N=Nc1ccccc1)c1cccs1	.	10µM*	.	10%	.
CC1=CC(c2ccccc2)n2nc(N3C(=O)CCC3=O)nc2N1 (stereo not given)	?	?	?	5%	-94*
COc1ccc2c(c1)CCc1sc(NC(=O)c3ccco3)nc1-2	?	22µM*	5	8%[38.3 µM]	-17
Cc1noc(C)c1COC(=O)c1ccc2c(c1)S(=O)(=O)c1ccccc1C2=O	28µM*	13µM*	-2	-12%[38.3 µM]	?
COc1cc(/C=N/OCC(=O)NC2CCCCC2)ccc1OCc1ccccc1	-22%	22µM*	.	10%	?
COc1cc(/C=C2\SC(=O)N(CCNC(=O)c3sc4cc(F)ccc4c3Cl)C2=O)cc(OC)c1OC	.	14%	.	50%	.
CCc1c(C)sc(NC(=O)Cn2nc(C)c([N+](=O)[O-])c2C)c1C(N)=O	.	7.1µM*	.	9%	.
CCS(=O)CCSc1nc2ccccc2s1 (stereo not given)	16µM*	?	-1	-8%[38.3 µM]	97
S=C(Nc1ccc(Nc2ccccc2)cc1)NC1CCCCCC1	.	-8%	.	-1%	.
CCNc1ncc2nc(C)c(=O)n(C3CC3)c2n1	.	?	.	-15%	.
Nc1ccc(C(=O)N2CCCC2)cc1	28µM*	-6%	3	1%	?
COc1cccc(NC(=O)CSc2nnc(Cc3cccn3C)n2-c2ccc(F)cc2)c1	-22%	14µM*	5	38%[38.3 µM]	-18
CCN1CCCc2cc(CN(CCN3CCOCC3)C(=S)Nc3ccccc3C)ccc21	.	22µM*	.	?	.
O=C1OC2(c3cc(Br)c(O)c(Br)c3Oc3c2cc(Br)c(O)c3Br)c2c(Cl)c(Cl)c(Cl)c(Cl)c21	13µM*	25µM*	.	?	.
Nc1cccc(Oc2ccc3c(c2)C(=O)N(CC2CCCO2)C3=O)c1 (stereo not given)	.	8.9µM*	.	.	.
SMILES	HPGD inh	ALDH1A1 block	IMPase cell inh	IMPase Li cell	PNC assembly inh
CCOc1ccc2c(C)c(Cl)c(=O)oc2c1	?	?	-8	13%[38.3 µM]	14
COc1ccccc1C(=O)NC1(C(F)(F)F)C(=O)NC(C)=C1C#N (stereo not given)	.	.	-21	.	.
Cn1cnc([N+](=O)[O-])c1[Se]c1nc(N)nc2c1ncn2[C@@H]1O[C@@H](CO)[C@H](O)[C@@H]1O	-8%	6%[13.5 µM]	.	-3%	.
CC/C=C\[C@H](O)[C@H](O)C1=C(C)C(=O)[C@]2(O1)C(=O)N[C@@](OC)(C(=O)c1ccccc1)C2O (stereo not given in full)	.	?	.	-6%	.
C/C(Cl)=C/Cn1c(N2CCCC2)nc2c1c(=O)n(C)c(=O)n2C	1%	-3%	-3	8%[38.3 µM]	-11
Cc1cc(-c2csc(NC(=O)c3ccc(=O)[nH]c3)n2)c(C)n1Cc1ccco1	.	8.9µM*	.	.	.
CC(=O)Nc1ccc(NC(=O)Cn2c(=O)n(-c3ccc(C)cc3)c(=O)c3oc4ccccc4c32)cc1	.	-10%	.	2%	.
Nc1nonc1-n1nnc(C(=O)N/N=C/c2ccc(Br)cc2)c1CSC1=NCCS1	.	?	-6	.	?
O=C1[C@H]2[C@H]3[C@H](O)[C@H](O)C/C(=N/OC[C@@H](O)COCc4ccco4)[C@@H]3CC[C@@H]2C(=O)N1C[C@@H]1CCCO1	.	2%[13.5 µM]	.	.	.
Cc1ccccc1NC(=O)Cn1nnc(-c2ccc(N3CCOCC3)cc2)n1	?	?	3	10µM*	9
CC(=O)N1C2(C=CC1(C)C(=O)NCc1ccccn1)CCCCC2 (stereo not given)	-9%	?	.	-4%	.
NC(=O)COc1ncn(-c2ccccc2)n1	-12%	4%	-3	20%[38.3 µM]	-112*
O=C(CN1C(=O)CCSc2ccccc21)Nc1ccc2c(c1)OCCO2	-15%	7%	5	10%[38.3 µM]	5
Cc1ccc(S(=O)(=O)Nc2cc3c(cc2Cl)n(C)c(=O)c(=O)n3C)cc1	.	.	9	.	.
CCOC(=O)CCn1c(=O)c2c(nc(Br)n2Cc2ccccc2)n(C)c1=O	-22%	?	-5	26%[38.3 µM]	24
CCOc1ccccc1N1CSC2=C(C#N)C(c3c(OC)ccc4ccccc34)CC(=O)N2C1 (stereo not given)	7.1µM*	4.5µM*	3	15%[38.3 µM]	-106*
CN1CCN(S(=O)(=O)c2ccc(Br)s2)CC1	.	-6%	-2	.	-12
Cc1ccc(CNC(=O)C2CCCN(c3nc4ccsc4c(=O)s3)C2)cc1 (stereo not given)	.	?	.	6%	.
COc1ccc(C2=NNC(c3cccs3)=Nc3ccc(OC)cc32)cc1	-6%	-8%	7	17%	?
COc1ccc(S(=O)(=O)Nc2nnc(CC(C)(C)C)s2)cc1	.	11µM*	.	5%	.
CN(C)CCN1C(=O)CC[C@]2(C)C1=CC[C@@H]1[C@@H]2CC[C@]2(C)[C@H]1CC[C@]2(C)O	-11%	5%[13.5 µM]	.	13%	.
C=CCNc1sc(C(=O)c2ccccc2)c(N)c1C#N	-18%	?	-1	-1%[38.3 µM]	-25
COc1cccc(NC(=O)CSc2nnc3scc(-c4ccc(Cl)cc4)n23)c1	.	.	2	.	.
CC(=O)Nc1ccc(N2CCCCC2)c(C(=O)Nc2cccc(C)c2)c1	-9%	11µM*	3	-4%[38.3 µM]	-3
CCC(C)C1C(C#N)=C(N)OC2=C1C(=O)CC(C)(C)C2 (stereo not given)	-16%	11µM*	-2	4%	13

Compound activity: PubChem, National Center for Advancing Translational Sciences (NCATS)
